# NPSR antagonist – qHTS Assay for Antagonists of the Neuropeptide S Receptor: cAMP Signal Transduction; CHO-NPSR cells, cAMP TR-FRET, antagonist mode; Q6W5P4; actives 1% (n = 220,000); Potency, µM (top dose mostly 38.3 µM), for the others: at the highest dose activity change, negative = inhibition, hits mostly inhibitors; note: potency is the fitted concentration of half-maximal effect; nearly all actives have a fitted effect of over 50% in size
# Target sequence (Q6W5P4 whole entry, looked up): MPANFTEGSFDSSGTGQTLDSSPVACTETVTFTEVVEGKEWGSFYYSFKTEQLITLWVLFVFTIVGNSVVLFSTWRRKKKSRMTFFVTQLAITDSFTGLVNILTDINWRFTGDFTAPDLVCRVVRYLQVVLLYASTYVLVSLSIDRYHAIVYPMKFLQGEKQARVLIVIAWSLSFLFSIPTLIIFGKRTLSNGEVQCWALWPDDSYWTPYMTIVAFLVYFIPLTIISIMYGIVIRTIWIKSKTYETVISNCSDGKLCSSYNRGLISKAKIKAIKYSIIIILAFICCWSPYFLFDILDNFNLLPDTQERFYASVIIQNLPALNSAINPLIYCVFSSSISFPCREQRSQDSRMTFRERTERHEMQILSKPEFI
# PNC inhibitor – High Content Assay for Compounds that inhibit the Assembly of the Perinucleolar Compartment; PC3M PTB-GFP, PNC prevalence imaging, 16 h; hits give low values; activity change (PNC), negative = inhibition, % at 10 µM; actives 3.1% (n = 140,000); AID 2417, 2010;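 active = readout at or below -70, meaning at least 70% loss of cells showing the perinucleolar compartment, a nuclear body marking cancer cells; inconclusive = readout between -30 and a set limit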;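 note: plate controls were DMSO wells for no effect and camptothecin positive control wells for full effect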
#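 Compounds are pinned in duplicate onto adhered PC3M cells stably expressing GFP-tagged PTB and incubated 16 h at 37 C. Cells are then fixed, nuclei stained with Hoechst, and PNC-positive cells counted.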
# JMJD2E inh – qHTS Assay for Inhibitors of Human Jumonji Domain Containing 2E (JMJD2E); JMJD2E catalytic domain, FDH-coupled NADH fluorescence (FDH is formaldehyde dehydrogenase); Potency, µM (highest dose often 57.1 µM), without a hit: at the highest dose activity change, negative = inhibition, hits mostly inhibitors; Lysine-specific demethylase 4E (Homo sapiens), B2RXH2; actives 1.6% (n = 230,000); active = well fitted inhibition curve with a large enough effect, not every such curve was filed as active; inconclusive = small, poorly fitted or top-dose-only effect, or another doubt; inactive = no such curve, though single readings can be large or run the other way;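 note: potency is the fitted concentration of half-maximal effect; 0% = wells with enzyme and -100% = buffer wells without enzyme; nearly all actives have a fitted effect of over 50% in size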
# Tau fluor counter – Counterscreen qHTS for Inhibitors of Tau Fibril Formation, Fluorescence Polarization | tau K18 P301L Alexa594 fluorescence, heparin fibrillization | Potency, µM (doses to about 57.7 µM), for the others: at the top dose activity change, negative = decrease | actives 0.93% (n = 280,000); note: potency is the fitted concentration of half-maximal effect; nearly all actives have a fitted effect of over 55% in size
#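 Human tau K18 P301L (15 uM unlabeled, 0.24 uM Alexa 594-labeled) in 100 mM sodium acetate pH 7 with 20 uM heparin, 6 hr at 37 C. ThT 30 uM added, 1 hr ambient; Alexa 594 FP and total fluorescence read at 555/632 nm.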
# Tau fibril ThT – qHTS for Inhibitors of Tau Fibril Formation, Thioflavin T Binding | Potency, µM (top dose mostly 57.4 µM), for the others: top-dose activity, negative = inhibition, usual class: inhibitors | actives 2.1% (n = 270,000) | recombinant tau K18 P301L (four-repeat tau fragment), heparin-induced fibrillization, ThT fluorescence; note: potency is the fitted concentration of half-maximal effect; nearly all actives have a fitted effect of over 55% in size
# Target sequence (P10636 561-689 P618L limits assumed): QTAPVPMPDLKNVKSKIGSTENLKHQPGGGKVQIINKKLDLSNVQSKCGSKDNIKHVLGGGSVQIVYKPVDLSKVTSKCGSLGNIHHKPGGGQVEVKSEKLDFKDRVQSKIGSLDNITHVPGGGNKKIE
#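 Tau K18 P301L fragment (15 uM unlabeled plus 0.24 uM Alexa 594-labeled) in 100 mM sodium acetate pH 7 with compound, fibrillization induced by 20 uM heparin for 6 hr at 37 C. Thioflavin T (30 uM) added, fluorescence read after 1 hr (ex 450, em 510 nm).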
# Tau FP inhib – qHTS for Inhibitors of Tau Fibril Formation, Fluorescence Polarization; actives 0.39% (n = 280,000); K18 P301L tau heparin fibrillization, Alexa594 FP, 6 h; AID 1468, 2008; Potency, µM (doses to about 57.7 µM), for inactives: at the highest dose activity, negative = inhibition, usual class: inhibitors; note: potency is the fitted concentration of half-maximal effect; nearly all actives have a fitted effect of over 55% in size
#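 Read-out: fluorescence polarization of Alexa 594-labeled tau (0.24 uM), 555 nm excitation, 632 nm emission. Mixtures held 15 uM unlabeled K18 P301L, compound and 20 uM heparin, pH 7 acetate buffer, incubated 6 hr at 37 C.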
# * marks the source's active call; other numbers are inactive results; u = inconclusive; x = not tested or not shown; ! = a repeat was not active; [ ] = another dose, or the depositor's remark. This is a sample that favours compounds with a hit; in the whole collection about 5.1% have one here. Unless noted, calls come from the whole dose curve; as a rule, active = well fitted curve in the direction sought with a large enough effect; inconclusive = small, poorly fitted or top-dose-only effect, or another doubt; inactive = no such curve, though single readings can be large; an effect the other way counts as inactive or inconclusive. Unless noted, % is set by controls: 0 for no effect and ±100 for the full control effect.
SMILES,NPSR antagonist,PNC inhibitor,JMJD2E inh,Tau fluor counter,Tau fibril ThT,Tau FP inhib
O=C(O)C1Nc2c(O)cccc2C2C=CCC12 (stereo unspecified),-7%[46.1 µM],9,18µM*,u,13µM*,u
Cc1ccc(-c2cc(C(F)F)n3ncc(C(=O)N4CCc5ccccc54)c3n2)cc1,-19%,x,9%,-6%,-7%,1%
Oc1ccc(N2CCN(c3ncnc4sc(-c5ccccc5)cc34)CC2)cc1,-33%,x,16µM*,u,u,u
C=Cc1ccc(CN2C(=O)N(c3cccc(Cl)c3)S(=O)(=O)c3ccccc32)cc1,x,x,x,-18%,8%,u
Cc1ccc2c(c1)-c1c(cnn1CC(=O)N1CCN(c3cc(C)ccc3C)CC1)CO2,x,x,x,-11%,-8%,7%
CC(=O)C1=C(O)C(=O)N(CCC(=O)O)C1c1ccccc1[N+](=O)[O-] (stereo unspecified),7%,x,-12%,-2%,-1%,4%
C=C1C(=O)C=C2CN(C(=O)c3ccccc3)[C@@](Cc3ccc(F)cc3)(C(=O)OC)[C@@H]12,1.6µM*,-119*,u,-27%,u,u
Cc1cc(=O)[nH]c(SCC(=O)/C=C2\N(C)c3ccccc3C2(C)C)n1,13%,25,u,25µM*[fluorescent],u,u
Cc1ccc2c(CC(=O)Nc3ccc(S(=O)(=O)N4CCC(C)CC4)cc3)coc2c1,x,x,x,u,8%,10µM*
O=c1cc(-c2ccccc2)[nH]n1-c1nc2ccccc2[nH]1,-14%[46.1 µM],-13,u,u,25µM*,u
CCOc1nc(-c2ccc(C)cc2)ccc1-c1noc(-c2ccccc2F)n1,x,x,x,-8%,-9%,-6%
COC(=O)c1c(SCC(=O)Nc2cc(OC)cc(OC)c2)[nH]c2ccc(C)cc2c1=O,x,x,x,-13%,-11%,-3%
CN1Cc2c(N3CCOCC3)nc3sc(C(=O)c4ccc(Br)cc4)c(N)c3c2CC1(C)C,13µM*,x,u,u,u,u
Cc1cccc(NC(=O)c2c(Br)sc3c2CCCC3)c1,x,x,x,-9%,-7%,u
CCn1ccnc1CN1CCc2c([nH]c3ccccc23)C1C1CCCCC1 (stereo unspecified),u,x,28µM*,-21%,u,-6%
Cc1cccc(-c2c3c(=O)n(C)c(=O)n(C)c3c3c(C)nc4ccccc4n23)c1,x,x,x,-10%,u,2%
CC1CCCC(C)N1C(=O)Cn1cc(/C=C2/C(=O)Nc3ccccc32)c2ccccc21 (stereo unspecified),u,0,3%,u,14µM*,14%
CCOc1ccccc1OCCOCCN1CC(C)OC(C)C1 (stereo unspecified),-7%[46.1 µM],-87*,-25%,2%,-4%,3%
Cc1ccc(-c2onc(C)c2C)cc1S(=O)(=O)NC1CCC(C)CC1 (stereo unspecified),x,x,x,-23%,-3%,-7%
COc1ccc(OC)c(CNC(=O)C2CCN(S(=O)(=O)c3ccc4[nH]c(=O)oc4c3)CC2)c1,x,x,x,-17%,-1%,-12%
Cc1ccc(-n2c(CCC(=O)O)ccc2-c2cccs2)cc1Cl,x,x,x,-14%,u,-14%
NC[C@@H]1O[C@H](C23CC4CC(CC(C4)C2)C3)Cc2c1ccc(O)c2O,u,x,22µM*,u,u,-4%
COc1cc(OC)c(NC(=S)Nc2cc(Cl)cc(Cl)c2)cc1Cl,-35%,-26,-1%,25µM*[quencher],u,3%
C[C@](N)(Cc1ccc(O)cc1)C(=O)O,-4%[46.1 µM],x,-2%,1%,-1%,12%
Cc1ccc(NC(=O)C2CCN(c3nc(-c4ccc(C(C)C)cc4)no3)CC2)c(Cl)c1,x,x,x,-16%,u,-1%
SMILES,NPSR antagonist,PNC inhibitor,JMJD2E inh,Tau fluor counter,Tau fibril ThT,Tau FP inhib
COc1ccc(CCN2CCC(CNC(=O)c3cnn(-c4ccc(C)cc4)c3C3CCN(C(=O)OC(C)(C)C)CC3)CC2)cc1,x,x,x,-14%,-13%,-2%
COc1ccc(OC)c(C2=C/C(=C/c3ccccn3)C(=O)O2)c1,-20%,x,25µM*,-17%,u,6%
COc1ccc(-c2noc(CN(C(=O)c3ccc(C)cc3C)C(C)C)n2)cc1,x,x,x,-20%,u,-2%
COc1ccc(NC(=O)Cc2c(C(=O)O)[nH]c3ccccc23)cc1OC,x,x,x,-13%,-12%,1%
CCOc1ccc2c(c1)OC(c1ccc(OC)cc1)(C(F)(F)F)NC2=O (stereo unspecified),u,-92*,-6%,-10%,-4%,4%
Cc1nn(-c2ccccc2)c(C)c1NC(=O)COc1ccc(F)cc1Cl,8%,-102*,3%,2%,10%,5%
NNC(=O)c1ccc2ccccc2n1,-4%,x,12%,-5%,u,1%
Cn1c(C(=O)N2CCc3ccccc3C2)cc2oc3ccccc3c21,-13%,-119*,u,-19%,u,-1%
CC1CCC(C(C)C)C(OCC(O)CN2CCOCC2)C1 (stereo unspecified),-1%[46.1 µM],-110*,-3%,-2%,-9%,10%
O=C(O)c1ccc(/C=N/NC(=S)NCCN2CCOCC2)cc1,12%,x,1%,-11%,-14%,-5%
CCOC(=O)C1=C(O)c2ccccc2C(=O)/C1=C\c1ccc(CC)cc1,u,-16,u,u,14µM*,20µM*
Cc1nc(NC(=O)c2ccccc2)sc1-c1csc(Nc2cccc(Cl)c2)n1,-19%[46.1 µM],3,u,11µM*[quencher],7.9µM*,u
Cc1ccc(Cl)cc1NC(=O)Nc1cccc(OCc2cc(=O)n3ccccc3n2)c1,x,x,x,-28%,-6%,u
COC(=O)C(N)CS (stereo unspecified),x,x,-2%,-25%,18µM*,u
